The results in this text go back to PubChem BioAssay (NCATS).

Assay [1] in a line: qHTS of pediatric cancer cell lines to identify multiple opportunities for drug repurposing: Primary screen for SK-N-SH cells (AID 1347098). Note: nearly all actives have a fitted effect of over 65% in size. Note: potency is the fitted concentration of half-maximal effect. The procedure, abridged: (§1)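 Cells (500-1,000/well) rested 5 h, then received compounds for 48 h; metabolically active cells were measured by CellTiter-Glo luminescence. Final concentrations spanned up to 46 µM (MIPE, 11-point) or 0.59 nM-46 µM (NPC, 8-point) in primary screens, 11-point in follow-ups.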
(In general: Quantitative high-throughput screening tests each substance at several concentrations.)

The nature of assay [2]: qHTS of pediatric cancer cell lines to identify multiple opportunities for drug repurposing: Primary screen for BT-12 cells (AID 1347101). Note: nearly all actives have a fitted effect of over 25% in size. Note: potency is the fitted concentration of half-maximal effect. In short, it runs like this:
as §1

Assay [3] can be described thus: qHTS of pediatric cancer cell lines to identify multiple opportunities for drug repurposing: Primary screen for Rh18 cells (AID 1347102). Note: nearly all actives have a fitted effect of over 65% in size. Note: potency is the fitted concentration of half-maximal effect. The procedure, abridged: (§2)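 Viability after 48 h compound treatment at 37C, 500-1,000 cells/well, read as ATP luminescence with CellTiter-Glo. Primary screens used 11-point (MIPE, 0.78 nM-46 µM) or 8-point (NPC, 0.59 nM-46 µM) final concentrations; follow-up screens used 11-point dilutions.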

The nature of assay [4]: qHTS of pediatric cancer cell lines to identify multiple opportunities for drug repurposing: Primary screen for OHS-50 cells (AID 1347103). Note: nearly all actives have a fitted effect of over 40% in size. Note: potency is the fitted concentration of half-maximal effect. In short, it runs like this:
as §1

A short description of assay [5]: qHTS of pediatric cancer cell lines to identify multiple opportunities for drug repurposing: Primary screen for RD cells (AID 1347104). Note: nearly all actives have a fitted effect of over 55% in size. Note: potency is the fitted concentration of half-maximal effect. In short, it runs like this: (§3)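 Plated cells (500-1,000 per well, growth media) were allowed to settle for 5 hours, treated with compound dilutions for 48 hours, then lysed with CellTiter-Glo for 15 min at room temperature before luminescence reading.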

The nature of assay [6]: qHTS of pediatric cancer cell lines to identify multiple opportunities for drug repurposing: Primary screen for MG 63 (6-TG R) cells (AID 1347105). Note: nearly all actives have a fitted effect of over 50% in size. Note: potency is the fitted concentration of half-maximal effect. In short, it runs like this:
as §3

Assay [7] can be described thus: qHTS of pediatric cancer cell lines to identify multiple opportunities for drug repurposing: Primary screen for control Hh wild type fibroblast cells (AID 1347106).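 Note: series mostly up to about 46 µM; a drop in luminescence marks cytotoxicity and a rise apparent proliferation; nearly all actives have a fitted effect of over 55% in size.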 The procedure, abridged:
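Cells (500-1,000/well) in growth media were settled 5 h at 37 degrees C, then given compounds for 48 h. Viability was read as CellTiter-Glo luminescence. Primary runs used MIPE at 11 points (0.78 nM-46 µM) and NPC at 8 points (0.59 nM-46 µM); follow-ups used 11 points.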

Assay [8] can be described thus: qHTS of pediatric cancer cell lines to identify multiple opportunities for drug repurposing: Primary screen for Rh30 cells (AID 1347107). Note: nearly all actives have a fitted effect of over 75% in size. Note: potency is the fitted concentration of half-maximal effect. In short, it runs like this: as §2
The nature of assay [9]: qHTS of pediatric cancer cell lines to identify multiple opportunities for drug repurposing: Primary screen for LAN-5 cells (AID 1347100). Note: potency is the fitted concentration of half-maximal effect. In short, it runs like this: as §2

Results filed as inconclusive are left out. The source made the active and inactive calls. Calls come from the whole dose curve; as a rule, active = well fitted curve in the direction sought with a large enough effect; inconclusive = small, poorly fitted or top-dose-only effect, or another doubt; inactive = no such curve, though single readings can be large; an effect the other way counts as inactive or inconclusive.

Take `CC=CCC=CCCC(=O)[C@H]1O[C@@H]1C(N)=O`: the Potency entry in assay [1], in assay [2], in assay [3], in assay [4], in [5] and in assay [6] was “inactive” in each case. For the same compound, the Potency entry in assay [7] and in assay [8] was “inactive” in each case.
As for `O=C(O)CCC1CCC(c2cc(F)ccc2F)(S(=O)(=O)c2ccc(Cl)cc2)CC1` (configuration not stated), the Potency entry in assay [1], in [7] and in assay [8] was “inactive” in each case. Besides, the Potency is 2.35 µM (active) in assay [9], 14.8 µM (active) in [5] and 9.35 µM (active) in assay [6].
Consider `CC(C)(Cc1ccc2ccccc2c1)NC[C@@H](O)COc1cccc(Cl)c1C#N`, for which the Potency was 24.1 µM (active) in [1] and 18.7 µM (active) in [9]. The Potency result in assay [3], in assay [4], in assay [5], in [6], in assay [7] and in assay [8] was “inactive” throughout.
`CCCCCN(C)CCC(O)(P(=O)(O)O)P(=O)(O)O`: the Potency result in [1], in [9], in [2], in [3], in [5] and in assay [6] was “inactive” each time. Also, the Potency result in assay [7] and in assay [8] was “inactive” throughout.
With `COc1ccc(C2CC(c3ccccc3)=NN2c2ccc(S(N)(=O)=O)cc2)cc1` (configuration not stated), the Potency result in assay [1], in assay [3], in assay [6] and in assay [7] was “inactive” in each case. The Potency in assay [2] is 21.7 µM (active).
In the case of `CN1CCN(CCOc2cc(OC3CCOCC3)c3c(Nc4c(Cl)ccc5c4OCO5)ncnc3c2)CC1`, the Potency in assay [1] was 13.6 µM (active); in assay [9], 18.7 µM (active); in [4], 17.2 µM (active); in assay [5], 20.9 µM (active). Further, the Potency entry in assay [7] was “inactive”.
Regarding `O=C(O)C=Cc1ccc(O)c(O)c1`, the Potency was 24.1 µM (active) in assay [1], 3.72 µM (active) in [9], 33.2 µM (active) in [5] and 23.5 µM (active) in [8]. Also, the Potency result in assay [3] and in [6] was “inactive” in each case.
For the compound `CCC(=O)O[C@]1(C(=O)CO)CC[C@H]2[C@@H]3CCC4=CC(=O)CC[C@]4(C)[C@@H]3CC[C@@]21C`, the Potency result in assay [1], in assay [9], in assay [2], in [3], in assay [5] and in [6] was “inactive” in each case. Besides, the Potency entry in assay [8] was “inactive”.
On to `O=C(NOCC(O)CO)c1cc(Br)c(F)c(F)c1Nc1ccc(I)cc1F` (configuration not stated), for which the Potency is 0.341 µM (active) in assay [1], 0.148 µM (active) in assay [5] and 11.8 µM (active) in assay [6]. Also, the Potency result in assay [9], in [3] and in assay [7] was “inactive” in each case.
Consider `COc1ccc(-c2coc3cc(O)cc(O)c3c2=O)cc1`, for which the Potency in assay [1] is 24.1 µM (active). For the same compound, the Potency result in [9], in [2], in [3], in [5], in [6] and in assay [7] was “inactive” throughout. Further, in assay [8], the Potency entry is “inactive”.
In the case of `CO[C@H]1C[C@@H]2CC[C@@H](C)[C@@](O)(O2)C(=O)C(=O)N2CCCC[C@@H]2C(=O)O[C@H]([C@@H](C)C[C@@H]2CC[C@H](O)[C@H](OC)C2)CC(=O)[C@H](C)C=C(C)[C@@H](O)[C@@H](OC)C(=O)[C@H](C)C[C@H](C)C=CC=CC=C1C`, the Potency entry in [1], in [5], in assay [6] and in assay [8] was “inactive” throughout. In addition, the Potency in [2] was 9.68 µM (active).
For `CC(C)n1cnc2c(NCCCCCCNC(=O)OC(C)(C)C)nc(NCCO)nc21`, the Potency entry in [1], in assay [3], in [6] and in [7] was “inactive” in each case. Moreover, the Potency in [5] is 33.2 µM (active).
As to `COc1ncc(-c2ccc3nccc(-c4ccnnc4)c3c2)cc1NS(=O)(=O)c1ccc(F)cc1F`, the Potency in assay [1] was 1.52 µM (active); in [9], 0.105 µM (active); in [3], 0.0372 µM (active); in assay [4], 0.001 µM (active); in assay [5], 0.372 µM (active); in [8], 1.48 µM (active). For the same compound, the Potency result in assay [7] is “inactive”.
Consider `CC(C(=O)O)c1ccc(-c2ccccc2)c(F)c1` (configuration not stated), for which the Potency in assay [1] is 24.1 µM (active). For the same compound, the Potency entry in [9], in assay [2], in [3] and in assay [6] was “inactive” in each case.
For the compound `N#C[C@H]1C[C@H]2C[C@@H]2N1C(=O)[C@@H](N)C12CC3CC(CC(O)(C3)C1)C2`, the Potency in assay [1] is 24.1 µM (active). Also, the Potency entry in assay [2], in [3], in [4], in [5] and in assay [7] was “inactive” each time.
Regarding `CO[C@H]1C=CO[C@@]2(C)Oc3c(C)c(O)c4c(O)c(c5c(c4c3C2=O)NC2(CCN(CC(C)C)CC2)N=5)=NC(=O)C(C)=CC=C[C@H](C)[C@H](O)[C@@H](C)[C@@H](O)[C@@H](C)[C@H](OC(C)=O)[C@H]1C`, the Potency result in assay [1], in [2], in assay [3], in assay [5], in assay [6] and in [7] was “inactive” throughout. Also, the Potency entry in [8] was “inactive”.
In the case of `O=C(O)CCc1nc(-c2ccccc2)c(-c2ccccc2)o1`, the Potency result in [1], in assay [9], in assay [3], in assay [4], in assay [5] and in assay [6] was “inactive” each time. Further, the Potency entry in assay [7] and in assay [8] was “inactive” each time.
Consider `NS(=O)(=O)c1ccc(NC2=CC(=O)c3ccccc3C2=O)cc1`, for which the figures for the Potency in [1] and in assay [2] were 30.4 µM (active) and 1.09 µM (active), respectively. Moreover, the Potency entry in assay [4], in assay [6], in assay [7] and in assay [8] was “inactive” each time.
`CO[C@H]1C[C@@H]2CC[C@@H](C)[C@@](O)(O2)C(=O)C(=O)N2CCCC[C@@H]2C(=O)O[C@H]([C@H](C)C[C@@H]2CC[C@H](OC(=O)C(C)(CO)CO)[C@H](OC)C2)CC(=O)[C@H](C)C=C(C)[C@@H](O)[C@@H](OC)C(=O)[C@H](C)C[C@H](C)C=CC=CC=C1C`: the Potency result in assay [1] and in assay [7] was “inactive” in each case. The Potency is 20.9 µM (active) in [9] and 29.6 µM (active) in assay [3].
On to `CN(C[C@@H]1COCCO1)S(=O)(=O)Nc1ccc2ccc3ncc(-c4cnn(C)c4)cc3c(=O)c2c1`, for which the Potency in assay [1] was 17.1 µM (active); in [9], 14.8 µM (active); in assay [3], 14.8 µM (active); in assay [4], 1.22 µM (active). Besides, the Potency result in assay [6], in assay [7] and in assay [8] was “inactive” each time.
